Source: PubChem BioAssay (NCI)
The panel holds about 79,000 compounds, 15% with a hit somewhere; the sample as a whole holds those more often. A number with no mark means an inactive call. The source made the active and inactive calls. No stated cut-off is given here; in the data, active means growth inhibition above about 70%; inactive means the rest.

What was measured:
[1] = NCI Yeast Anticancer Drug Screen. Data for the rad50 strain (AID 155);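 further: 0% = growth of vehicle-only cultures of the same strain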; conditions: S. cerevisiae rad50 strain growth inhibition; at 50.0 µM; hits give high values
How it was run: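 Readout: growth inhibition relative to vehicle-treated cultures. Compound exposure was carried out in a genetically defined yeast strain deficient in DNA damage repair.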

[2] = NCI Yeast Anticancer Drug Screen. Data for the mec2-1 strain (AID 157); conditions: S. cerevisiae mec2-1 strain, at 50.0 µM, hits give high values
How it was run: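 Strain: mec2-1 (DNA repair/cell cycle alteration). Compound exposure, then growth measured; inhibition expressed relative to vehicle.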

[3] = NCI Yeast Anticancer Drug Screen. Data for the sgs1 mgt1 strain (AID 161);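 further: 0% = growth of cultures given vehicle only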; conditions: S. cerevisiae sgs1 mgt1 strain, at 50.0 µM, hits give high values
How it was run: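 Test agents were incubated with a DNA-repair-mutant yeast strain. Growth was then read and compared against vehicle-treated controls.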

[4] = NCI Yeast Anticancer Drug Screen. Data for the cln2 rad14 strain (AID 165);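 further: 0% = growth equal to vehicle treated cultures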; conditions: S. cerevisiae cln2 rad14 strain, at 50.0 µM, hits give high values
How it was run: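 Compounds are applied to the cln2 rad14 yeast strain, and growth is then compared with that of vehicle-treated cultures to give inhibition.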

[5] = NCI Yeast Anticancer Drug Screen. Data for the bub3 strain (AID 167); conditions: S. cerevisiae bub3 mutant strain, at 50.0 µM, hits give high values
How it was run: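 Readout: yeast growth inhibition, expressed relative to vehicle-only wells. The test organism is a mutant strain from a panel with lesions in DNA repair or checkpoint genes.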

[6] = NCI Yeast Anticancer Drug Screen. Data for the mlh1 rad18 strain (AID 175); conditions: S. cerevisiae mlh1 rad18 strain growth inhibition; at 50.0 µM; hits give high values
How it was run: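 Read-out is yeast growth inhibition, calculated against vehicle-only controls. The compound was applied to a strain engineered with DNA damage repair alterations.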

Row | Compound | growth inhibition [1] | growth inhibition [2] | growth inhibition [3] | growth inhibition [4] | growth inhibition [5] | growth inhibition [6]
1 | COc1cc(C)oc(=O)c1 | -6.1% | 6.15% | -2.45% | -16.6% | 8.1% | 3.3%
2 | CC(=O)OC1C(O)C(C)OC(OC2C(C)OC(OC(=O)[C@@H]3CC[C@@H]4[C@H](C3)OC3(C[C@@H](OC(=O)/C=C/c5ccccc5)[C@@H](C)CO3)[C@@]43CO3)C(O)C2OC(C)=O)C1O (some centres not stated) | 91% (active) | 93.4% (active) | 92.2% (active) | 90.1% (active) | 91.1% (active) | 91.8% (active)
3 | COc1cc2c(cc1OC)C(=O)/C(=C/c1ccc(N(C)C)cc1)CC2 | -39.5% | -58% | -28.9% | -63.7% | -7.2% | -39.8%
4 | O=C(O)CC(=O)C(C(=O)O)C(CCc1ccccc1)C(C(=O)O)C(=O)CC(=O)O (configuration not stated) | -21.2% | -13.6% | -19.7% | 10.2% | -2.75% | -11.4%
5 | O=NN(CCCl)C(=O)N[C@H]1CCC[C@@H](O)C1 | 5.85% | -3.35% | -6.2% | -42.9% | -15.2% | 6%
6 | Cc1ccc2nc(C)ccc2c1 | -38.2% | -23.2% | -2.7% | -16.1% | -0.2% | -3.4%
7 | CCOC(=O)C(NC(C)=O)C(C)O (configuration not stated) | 5.85% | 3.95% | 5.05% | 3.85% | 2.95% | -0.75%
8 | Oc1c(Cl)cc(Cl)cc1C=Nc1cc(C(F)(F)F)ccc1N1CCc2ccccc2C1 | 53.5% | 0.25% | 50% | 14.4% | 42.8% | 39.6%
9 | c1ccc2c(c1)ccc1c2c[n+](CCCCCCCC[n+]2cc3c4ccccc4ccc3c3ccccc32)c2ccccc12 | 88.4% (active) | 92.2% (active) | 87.5% (active) | 86.2% (active) | 83.2% (active) | 90.5% (active)
10 | O=C(Nc1ccc(C(F)(F)F)cc1[N+](=O)[O-])C(=O)C1NC(=S)NC1=O (configuration not stated) | 30.6% | 12.1% | 24.9% | 25.4% | 7.35% | 27.6%
11 | O=C(Nc1cccc2ccccc12)Oc1cccc2cccnc12 | 98% (active) | 96.9% (active) | 97.5% (active) | 94% (active) | 98.5% (active) | 98% (active)
12 | CC1(C)C/C(=C\c2cccc(Cl)c2)C(=O)c2ccccc21 | 11.8% | 16.6% | -0.75% | -12.8% | -5.65% | 7.4%
13 | Cn1c2ccccc2c(=S)c2c(O)cc3c(c21)C=CC(C)(C)O3 | 28.8% | 6.3% | -0.7% | 22.9% | 9.85% | 21.6%
14 | CC(C)(O)CC(=O)/C=C\c1ccc2c(c1)OCO2 | 25.9% | 27.9% | 10.1% | -11.9% | -4.4% | 4.35%
15 | CNc1ncn(-c2c(C)cccc2C)c(=O)n1 | -2.5% | -3.6% | 8.85% | -15.8% | -2.65% | 4.05%
16 | Cc1ccc(Nc2nc(=O)[nH]c(=O)[nH]2)cc1N | -11.7% | 1.65% | 20.3% | 11.7% | 27.1% | -54.5%
17 | CCCNc1ncnc2ncn(C)c12 | 12.4% | -1.6% | -12.9% | 5.05% | 7.35% | 0.35%
18 | O=C(O)C(O)c1ccc(Cl)c(Cl)c1 (configuration not stated) | 29.4% | -24.3% | 7.2% | -13.3% | 15.8% | 11.1%
19 | CC(=O)Nc1cc(F)c(N=Nc2ccc([N+](=O)[O-])cc2)c(F)c1 | -9.5% | -3.45% | 22.1% | -38.2% | -28.1% | -10.3%

Row | Compound | growth inhibition [1] | growth inhibition [2] | growth inhibition [3] | growth inhibition [4] | growth inhibition [5] | growth inhibition [6]
20 | COC(=O)CC(C(C(=O)OC)C(=O)OC)N1C(=O)OCC1c1ccccc1 (configuration not stated) | -16.6% | -0.45% | -29.1% | -12.3% | -17.9% | -15.9%
21 | CN1C(=O)N/C(=C\c2ccc(S(=O)(=O)N/N=C/c3ccccc3)cc2)C1=O | 16.4% | 44.9% | 20.1% | -2.55% | 2.75% | 39.9%
22 | C/C(=N/NC(=S)N1CCCCC1)c1ccccc1O | -17.4% | -41.7% | 1.55% | 4.4% | -10.6% | -5.75%
23 | C[Si](C)(C)N1CCCC1 | -22.1% | -26.9% | -16.8% | 12.4% | 3.5% | -6.85%
24 | O=C1Nc2ccccc2N=NN1CCCl | 22.2% | 6.4% | -2.85% | 1.85% | -7.3% | -18.4%
25 | CCCCCCCCN(CCCCCCCC)CC(O)c1ccc2cc(Br)c3ccccc3c2c1 (configuration not stated) | 25.9% | 26.2% | 46.5% | 47.1% | 24% | 49.4%
26 | N=C1C=Cc2ccccc2/C1=N/N=c1/ccccn1O | 72.2% (active) | 91.6% (active) | 73.5% (active) | 51.7% | 98.3% (active) | 78.2% (active)
27 | COc1cc2c3c(c1OC)-c1cc4c(cc1CC3(C#N)N(C(=O)c1ccccc1)CC2)OCO4 (configuration not stated) | 3.5% | 8.05% | -29.2% | -5.35% | 15.1% | 26.1%
28 | CC(C)=CCCC(C)(O)C1CC=C(C)CC1 (configuration not stated) | 0.5% | -18.8% | -2.6% | 3.05% | -13.9% | -7.65%
29 | NC(=O)C(CC(C(N)=O)C(N)=O)C(N)=O | 7.5% | 18.4% | -8.45% | -24.9% | 7.7% | -6.55%
30 | CCOc1nc2c(c(=O)n(C)c(=O)n2C)n1C | 26.9% | -7.55% | -6.25% | 8% | 7.65% | 20.9%
31 | c1ccc2cc3c(cc2c1)Cn1c-3nc2ccccc21 | 19.4% | -8.7% | 13.2% | 6.55% | 11.4% | 27.8%
32 | C[C@@]12CCC(=O)C=C1CC[C@H]1C2C(=O)C[C@]2(C)C1CC[C@@]2(O)C(=O)COC(=O)CCC(=O)O (some centres not stated) | 0.1% | 10.3% | -19.8% | 4.45% | 6.95% | 0.25%
33 | COC1CC(NC(C)=O)C(O)C(C)O1 (configuration not stated) | -10.2% | -12.4% | -10.6% | -40% | 5.65% | 1.5%
34 | CCCC(=O)C(C)(C)C | 18.2% | -12.4% | -35% | -41.5% | -22.1% | 6.75%
35 | CC(=O)OC(C[N+]1(C)CCCCCC1)C[N+]1(C)CCCCCC1 | -34.6% | -4.8% | -17.8% | -27.6% | 7.95% | -11.2%
36 | CC(=O)OCc1nc2ncnc(N)c2[nH]1 | 0.5% | -5.65% | -11.4% | -52.4% | -3.4% | -4.9%
37 | NC(=O)C12CC3CC(CC(Br)(C3)C1)C2 | -7.9% | -6.85% | -8.25% | 16.2% | 2.5% | -7.1%
